The record followed here is the supplement of paper PMC3334620.

The full ranking holds about 33,000 sequences; the median of “E-score (-0.5 to 0.5)” is about -0.036, and the highest 2% start at about 0.37. For the sample, the highest values were picked, then their nearest neighbours and some sequences at random.

For this test, the target named is T1, Yer064c (UniProt P40041).
T1 sequence: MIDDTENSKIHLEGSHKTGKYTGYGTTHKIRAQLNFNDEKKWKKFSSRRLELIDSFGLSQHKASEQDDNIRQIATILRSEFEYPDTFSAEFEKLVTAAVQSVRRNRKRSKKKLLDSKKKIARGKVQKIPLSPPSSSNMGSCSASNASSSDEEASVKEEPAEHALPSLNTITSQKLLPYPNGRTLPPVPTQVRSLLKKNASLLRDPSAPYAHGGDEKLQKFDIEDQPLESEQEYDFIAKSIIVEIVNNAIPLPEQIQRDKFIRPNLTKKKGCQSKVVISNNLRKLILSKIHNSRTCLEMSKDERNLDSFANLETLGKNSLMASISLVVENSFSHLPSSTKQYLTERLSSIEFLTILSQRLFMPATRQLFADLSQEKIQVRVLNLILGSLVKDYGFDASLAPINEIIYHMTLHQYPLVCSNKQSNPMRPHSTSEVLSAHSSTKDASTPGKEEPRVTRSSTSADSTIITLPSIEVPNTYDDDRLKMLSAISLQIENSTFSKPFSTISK
Kind of test: PBM E-score (8-mer binding enrichment) (E-score (-0.5 to 0.5)); higher = stronger / more preferred TF binding. The following applies: protein concentration: 200 nM; construct: GST-full length. The gist of the method: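 For each ungapped eight-base word taken together with its reverse complement, the Universal PBM Analysis Suite assigned an E-score. Binding data came from GST-tagged yeast transcription factors, applied at about 100-200 nM, on universal all-10-mer Agilent arrays made double-stranded by primer extension. Fluorescent anti-GST marked bound protein, and scans were normalised with masliner.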
With AGTCGCAC, the “PBM E-score” value was 0.353.

With ATCGAGTA, the “PBM E-score” value was 0.138.

Regarding ATCATACA, the “PBM E-score” value was determined as 0.236.

In the case of ATCTGGCA, the “PBM E-score” value is -0.118.

As to CTCGATTA, the “PBM E-score” value was 0.186.

Turning to CTGTAAGC, the “PBM E-score” value is -0.0285.

Consider AGCTGACG, for which the “PBM E-score” value was -0.134.

On to CACCTTGG, for which the “PBM E-score” value was determined as -0.142.

Turning to CGATGTGA, the “PBM E-score” value amounted to 0.103.

Take GTGATTCA: the “PBM E-score” value was 0.474.

CTTACCGA: the “PBM E-score” value came out at -0.0159.

For the sequence ATTAGTCA, the “PBM E-score” value was 0.484.

On to AAGGGTGT, for which the “PBM E-score” value is -0.00845.

Regarding ACTCATCG, the “PBM E-score” value came out at 0.409.

Regarding ATTTAGGG, the “PBM E-score” value is -0.0441.

In the case of AATTCGGT, the “PBM E-score” value came to 0.107.

For the sequence CCCCAGGC, the “PBM E-score” value was found to be -0.41.

With CCCTCCCA, the “PBM E-score” value is -0.298.

For AGTCCTAA, the “PBM E-score” value was 0.366.

With CATCATAG, the “PBM E-score” value amounted to 0.25.

AAAGAGTC: the “PBM E-score” value came out at 0.437.

For the sequence AACTATGC, the “PBM E-score” value was -0.153.

Consider CCGTAATA, for which the “PBM E-score” value is 0.0217.

Take AAAGACTT: the “PBM E-score” value stood at 0.294.

With TGTTGAAA, the “PBM E-score” value came to 0.0239.

Regarding AGGATTCG, the “PBM E-score” value is -0.0455.

Consider AGAAGCAG, for which the “PBM E-score” value was -0.1.

On to AATCACAC, for which the “PBM E-score” value was 0.39.

With ATTGACAC, the “PBM E-score” value was determined as 0.0304.

For TAAAGTCA, the “PBM E-score” value amounted to 0.413.

Turning to ATAGTCCA, the “PBM E-score” value worked out at 0.213.

On to CACGACTA, for which the “PBM E-score” value came out at 0.403.

On to AAGTCAGT, for which the “PBM E-score” value was 0.362.

Turning to TACTCGCA, the “PBM E-score” value was 0.211.

In the case of ATGGGCGA, the “PBM E-score” value is 0.0478.

Turning to CGCTACGC, the “PBM E-score” value was -0.323.

For AGAAGACG, the “PBM E-score” value was determined as -0.0622.

As to CGACTAGC, the “PBM E-score” value amounted to 0.297.

With CCAGAGTC, the “PBM E-score” value is 0.38.

For the sequence CCGTCACC, the “PBM E-score” value worked out at -0.189.

For the sequence CTGAGTTC, the “PBM E-score” value is 0.104.

Take ATTGATTA: the “PBM E-score” value is 0.286.

Consider ACACAGTC, for which the “PBM E-score” value turned out to be 0.285.

For the sequence CACACCCA, the “PBM E-score” value was 0.0764.

ACTCACAA: the “PBM E-score” value was 0.395.

Take CCGAGTCA: the “PBM E-score” value was found to be 0.467.

For the sequence CTGGGGAC, the “PBM E-score” value is -0.0825.

With GAGTCGTA, the “PBM E-score” value stood at 0.453.

For the sequence GACGACGC, the “PBM E-score” value is -0.226.

Regarding GGTAGGGA, the “PBM E-score” value is -0.0117.

Take ACCAGACT: the “PBM E-score” value is 0.0775.

For the sequence CGGGCACA, the “PBM E-score” value was -0.212.

On to GATTCAGC, for which the “PBM E-score” value was 0.258.

Turning to AAGACTTA, the “PBM E-score” value stood at 0.33.

As for GACTCGTA, the “PBM E-score” value was determined as 0.419.

For the sequence AGACACCG, the “PBM E-score” value worked out at 0.11.

As for CCGAGCAA, the “PBM E-score” value was determined as -0.287.

Turning to CACCCTGC, the “PBM E-score” value is 0.118.

Regarding CAGACTGC, the “PBM E-score” value was 0.0507.

As to GGCACTTA, the “PBM E-score” value was -0.212.

As for AACTCCTC, the “PBM E-score” value is -0.169.

As to CGGGAGAC, the “PBM E-score” value was 0.106.

As for ACTCAGGC, the “PBM E-score” value is 0.331.

CATCTCGC: the “PBM E-score” value was 0.0122.

For TGGACTAA, the “PBM E-score” value is 0.348.

In the case of GGCGGCCC, the “PBM E-score” value is -0.0657.

With GGCTCACA, the “PBM E-score” value is 0.13.

Consider GAGGCGGA, for which the “PBM E-score” value stood at -0.0783.

For the sequence ACGCACGG, the “PBM E-score” value was -0.192.

In the case of CGTTATCC, the “PBM E-score” value was determined as -0.11.

Take GATTCATA: the “PBM E-score” value is 0.381.

With CTTGAGAA, the “PBM E-score” value was determined as 0.136.

Turning to GGGAGTCA, the “PBM E-score” value was 0.477.

As to AGTCAGTA, the “PBM E-score” value turned out to be 0.42.

Take GTACTTAA: the “PBM E-score” value was 0.123.

As to AGAACGTG, the “PBM E-score” value is -0.217.

As for AACTCCAC, the “PBM E-score” value was -0.115.

Turning to GACGTTCA, the “PBM E-score” value worked out at -0.12.

For GGTCACAA, the “PBM E-score” value is 0.0763.

Turning to AAGCGGGA, the “PBM E-score” value is -0.239.

For ACTCAGCC, the “PBM E-score” value came to 0.335.

As for AGTCAGCC, the “PBM E-score” value came out at 0.458.

Turning to ATCAATCG, the “PBM E-score” value turned out to be 0.193.

As to ACGGCCAG, the “PBM E-score” value is -0.206.

CCCCTGCC: the “PBM E-score” value is -0.204.

Consider GATGAGTA, for which the “PBM E-score” value worked out at 0.429.

Regarding ACGATCCG, the “PBM E-score” value was found to be -0.0916.

Turning to AAGAGCCC, the “PBM E-score” value is -0.196.

As to AGTCTTCG, the “PBM E-score” value was 0.418.

For ACTCATCT, the “PBM E-score” value worked out at 0.401.

Consider CAGTCGCC, for which the “PBM E-score” value turned out to be 0.254.

For the sequence ATTCACGC, the “PBM E-score” value was 0.132.

In the case of TACAGTAA, the “PBM E-score” value was found to be 0.128.

Consider AGACTCAA, for which the “PBM E-score” value came to 0.444.

As to GACTACGA, the “PBM E-score” value was determined as 0.413.

As for CGATAGTC, the “PBM E-score” value amounted to 0.422.

Turning to GTCGTACA, the “PBM E-score” value is 0.19.

As to AACACCAT, the “PBM E-score” value was -0.0344.

With CCAGAATC, the “PBM E-score” value was determined as 0.0913.

As to CCGTTATC, the “PBM E-score” value was determined as 0.0125.

Take AACTCCCC: the “PBM E-score” value is 0.0421.

Turning to GGGCCGAA, the “PBM E-score” value is -0.287.

As to ATTGGGTA, the “PBM E-score” value was -0.138.

With ACGACTAA, the “PBM E-score” value turned out to be 0.438.

Turning to ATTTAGTG, the “PBM E-score” value was 0.127.

In the case of ACTCGTAG, the “PBM E-score” value is 0.218.

Consider TCAGCGAA, for which the “PBM E-score” value is 0.186.

Turning to GAAAATAA, the “PBM E-score” value worked out at 0.133.

Consider ACACATCG, for which the “PBM E-score” value is 0.158.

Consider CGCCTTTA, for which the “PBM E-score” value turned out to be 0.0724.
